DT40 TDP1 CPT: growth inhibition of DT40 Tdp1-/-;hTDP1 cells with camptothecin (screen for TDP1 inhibitors). chicken DT40 Tdp1-/-;hTDP1 cells + 20 nM CPT, ATP luminescence, 48 h. Potency, µM (top dose mostly 46.2 µM), for the others: at the top dose activity change, negative = growth inhibition, hits mostly inhibitors. hit rate 12% among 420,000. AID 686979; note: potency is the fitted concentration of half-maximal effect; % is set by controls: 0 for no effect and ±100 for the full control effect; nearly all actives have a fitted effect of over 55% in size
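Chicken DT40 Tdp1-/- cells stably complemented with human TDP1 were seeded at 400 cells/well in medium containing 20 nM camptothecin, exposed to pin-transferred compounds, and grown at 37 °C for at least 48 hr. Viability was read as ATP luminescence.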
TDP1 block: inhibitors of human tyrosyl-DNA phosphodiesterase TDP1 | recombinant TDP1, AlphaScreen DNA substrate cleavage | Potency, µM (doses to about 130 µM), for inactives: top-dose activity change, negative = inhibition, hits mostly inhibitors | hit rate 0.28% among 350,000; note: potency is the fitted concentration of half-maximal effect; % is set by controls: 0 for no effect and ±100 for the full control effect; nearly all actives have a fitted effect of over 40% in size
Target sequence (Q9NUW8 whole entry, looked up): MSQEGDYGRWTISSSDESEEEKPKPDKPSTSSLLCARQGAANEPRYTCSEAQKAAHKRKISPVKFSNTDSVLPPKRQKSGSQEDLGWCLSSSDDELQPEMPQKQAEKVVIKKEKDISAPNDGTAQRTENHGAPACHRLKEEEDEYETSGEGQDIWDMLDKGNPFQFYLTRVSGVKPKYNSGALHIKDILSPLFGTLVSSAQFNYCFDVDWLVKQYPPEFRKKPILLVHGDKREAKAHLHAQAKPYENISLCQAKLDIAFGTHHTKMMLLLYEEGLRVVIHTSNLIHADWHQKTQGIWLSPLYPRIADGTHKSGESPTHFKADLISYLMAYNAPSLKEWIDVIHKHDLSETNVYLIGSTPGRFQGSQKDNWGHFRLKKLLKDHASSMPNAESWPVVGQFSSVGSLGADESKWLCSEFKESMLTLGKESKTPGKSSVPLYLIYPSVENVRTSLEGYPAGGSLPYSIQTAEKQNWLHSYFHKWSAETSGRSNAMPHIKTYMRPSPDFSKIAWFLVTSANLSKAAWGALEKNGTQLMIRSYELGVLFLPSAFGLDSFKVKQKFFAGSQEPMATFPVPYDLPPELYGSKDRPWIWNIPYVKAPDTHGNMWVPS
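Recombinant E. coli-expressed Tdp1 (1 nM) preincubated with compound 15 min at RT, then 5'-biotin/3'-phosphotyrosine-FITC DNA substrate (15 nM) added for 5 min. AlphaScreen beads (10 ug/ml) added, 10 min RT; tyrosine-FITC cleavage read as signal loss.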
TGFb SMAD3 inh: inhibitors of TGF-b signaling | HepG2 CAGA-GFP TGF-b/SMAD3 reporter, GFP fluorescence, 18 h; TGF-beta stimulated, 500 pg/mL final | Potency, µM (titrated, usually from 46.1 µM), for inactives: at the top dose activity, negative = inhibition, usual class: inhibitors | hit rate 1.2% among 410,000 | AID 588855; note: potency is the fitted concentration of half-maximal effect; % is set by controls: 0 for no effect and ±100 for the full control effect; nearly all actives have a fitted effect of over 65% in size
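Per well, imaged GFP fluorescence of HEPG2 CAGA-GFP cells gives the signal; cells get compound, then TGF-beta (500 pg/mL final), 18 h at 37 degrees C; %Activity versus -TGF-beta and +DMSO controls.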
HepG2 tox: kills HepG2 cells in TGF-b inhibitor counter-screen; HepG2 CAGA-GFP viability, ATP luminescence, 18 h; hit rate 0.76% among 410,000; Potency, µM (highest dose often 46.1 µM), for the others: at the highest dose activity change, negative = cytotoxicity, actives largely listed as cytotoxic; note: potency is the fitted concentration of half-maximal effect
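HepG2 CAGA-GFP cells (1000/well, DMEM with 1% FBS) received compound, then TGF-beta at 500 pg/mL final, and were incubated 18 hours at 37 degrees C. Viability was read by CellTiter-Glo luminescence. Media-only wells were set as complete cell-killing and DMSO as no toxicity.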
TDP1 cell noCPT: qHTS for Inhibitors of human tyrosyl-DNA phosphodiesterase 1 (TDP1): qHTS in cells in absence of CPT; DT40 Tdp1-/- hTDP1 cells, no CPT, ATP luminescence, 48 h; Potency, µM (series often up to 46.2 µM), without a hit: at the top dose activity change, negative = growth inhibition, most hits filed as inhibitors; hit rate 15% among 420,000; AID 686978, 2013; note: potency is the fitted concentration of half-maximal effect; % is set by controls: 0 for no effect and ±100 for the full control effect; nearly all actives have a fitted effect of over 55% in size
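Camptothecin absent (DMSO only). Human TDP1-complemented DT40 knockout cells, 400 cells/well, 37 °C for minimum 48 hr; ATP measured via CellTiter-Glo, 30 min dark incubation, luminescence.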
IL1B secr inh: inflammasome signaling inhibition, IL-1 beta readout; THP-1 LPS/ATP IL-1B secretion, AlphaLISA, 16 h; stronger effect = lower value; activity change, % at 57.5 µM; hit rate 4.7% among 360,000; AID 743279; in the data active = activity change below about -50%; inconclusive = mostly about -30% to -49%; note: % is set by controls: 0 for no effect and ±100 for the full control effect
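THP-1 cells pretreated 1 hr with compounds (up to 57.5 uM final), then stimulated with LPS (250 ng/mL final) plus ATP (1.25 mM final); secreted IL-1B measured by AlphaLISA after 16 hr, decreased signal indicating inhibition.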
The depositor's hits bear a star; ? = inconclusive; / = no result shown; [ ] = dose if it differs, or a comment. Hits are enriched below; roughly 18% of the tested compounds scored in any of these assays. Unless noted, calls come from the whole dose curve; as a rule, active = well fitted curve in the direction sought with a large enough effect; inconclusive = small, poorly fitted or top-dose-only effect, or another doubt; inactive = no such curve, though single readings can be large; an effect the other way counts as inactive or inconclusive.

SMILES	DT40 TDP1 CPT	TDP1 block	TGFb SMAD3 inh	HepG2 tox	TDP1 cell noCPT	IL1B secr inh
CN(C)CCCn1cnc2c(c1=N)C(c1ccccc1)c1ccc3ccccc3c1O2 (stereo not drawn)	6.5µM*	/	?	-102%	?	-10
Cc1cc(C(=O)N2CCCC(N3CCN(c4ccccc4C)CC3)C2)no1 (stereo not drawn)	?	/	-3%	-44%	?	19
O=C(NCc1ccccc1Cl)c1cc2cccc3c2n1CCS3	23µM*	6%	0%	-30%	?	/
CCc1nc2c(OCc3ccccc3)cccn2c1N(C)C(C)=O	-2%	/	8%	1%	-2%	1
CCN(CC)C(=O)C1=C(C)N(Cc2ccc(C(C)(C)C)cc2)C(=O)C(CC(=O)NC(c2ccccc2)c2ccccc2)C1 (stereo not drawn)	13µM*	/	?	-32%	12µM*	?
Cc1sc2ncnc(N3CCC(C(=O)N(C)CC(=O)Nc4ccccc4Br)CC3)c2c1C	?	6%	-2%	-6%	?	?
CCOC(=O)c1csc(NC(=O)c2cc(-c3ccccn3)nc3ccccc23)n1	-4%	0%	-6%	-1%	4%	-25
O=C(CS(=O)(=O)c1ccccc1)N1CCN(c2ccccc2)CC1	-3%	5%	10%	-9%	-11%	-2
COc1ccccc1-c1cncnc1NCCN1CCOCC1	7.3µM*	?	/	/	5.2µM*	/
Cc1ccc(S(=O)(=O)N2CC3(O)CN(C(=O)OC(C)C)N(C(=O)OC(C)C)CC3(OC(=O)NCC3CCCCC3)C2)cc1 (stereo not drawn)	16µM*	/	?	-26%	?	?
CC1=NN(c2ccccc2)C(=O)/C1=C\C=C1/N(C)c2ccccc2C1(C)C	?	8%	-4%	-2%	?	-86*
O=C1CCCc2cc(S(=O)(=O)NCC3CCC(C(=O)NCc4ccccc4Cl)CC3)ccc2N1 (stereo not drawn)	?	0%	-20%	-28%	-30%	/
CC(=O)Oc1c(-c2ccc(Br)o2)oc2ccccc2c1=O	26µM*	4%	?	-30%	15µM*	-29
O=C(N/N=C/c1ccc2c(c1)OCO2)c1ccc(NC(=O)c2ccc(F)cc2)cc1	?	-5%	-7%	-1%	?	-2
CCCCNC(=O)CN1CCN(Cc2ccc3cc(OC)ccc3c2)CC1	?	/	?	-34%	18µM*	0
CCCc1nc2c([nH]1)c(=O)n(C)c(=O)n2C	-9%	-3%	2%	-4%	?	13
Cc1ccc(-n2c(SCC(=O)N3CCOCC3)nnc2-c2ccncc2)cc1C	1%	/	0%	6%	-2%	-2
O=C(c1cncc(Br)c1)N1CCN(S(=O)(=O)c2ccc(Cl)cc2)CC1	7%	/	4%	2%	-12%	13
Cc1cccn2c(=O)c3cc(C(=O)NCCN4CCOCC4)c(=N)n(Cc4ccc(F)cc4)c3nc12	7.3µM*	1%	0%	-13%	7.3µM*	?
CCc1nc2c(OCC3CCCCC3)cccn2c1N(C)C(=O)c1ccccc1F	?	/	?	-18%	16µM*	-18
COc1cccc(C(=O)Nc2ccc(C(=O)c3ccncc3)cc2)c1	?	/	-30%	-19%	?	-10
CC(C)c1nc(SCC(=O)NC2CCCC2)c2c(=O)n(C)c(=O)n(C)c2n1	-1%	2%	0%	14%	8%	17
COc1ccc(NC(=O)CCc2nc(-c3ccccc3F)no2)cc1	?	2%	-12%	-13%	2.6µM*	6
COC(=O)C(C)Oc1cc(OC(C)C(=O)OC)c2c(-c3ccccc3)cc(=O)oc2c1 (stereo not drawn)	-10%	/	-9%	-5%	-18%	17
Cc1cccc(NC(=O)Cn2c(=O)n(Cc3ccc4c(c3)OCO4)c(=O)c3oc4ccccc4c32)c1C	7.3µM*	-5%	-8%	-2%	7.3µM*	/
SMILES	DT40 TDP1 CPT	TDP1 block	TGFb SMAD3 inh	HepG2 tox	TDP1 cell noCPT	IL1B secr inh
C/C(=N\NC(=O)C(N)=O)c1ccc(O)cc1O	?	10%	11%	-3%	?	-2
O=C(CSc1nnc(COc2ccccc2)o1)N1CCOCC1	-11%	-1%	10%	-2%	-17%	0
CCOC(=O)CSc1[nH]c2cc(OC)ccc2c1[N+](=O)[O-]	-19%	-5%	0%	-1%	-27%	12
CCOc1cc(/C=N/NC(N)=O)cc(Br)c1OCC(=O)Nc1cccc2ccccc12	?	0%	17%	11µM*	?	-17
O=C(O)CC1CC(O)CCC1=O (stereo not drawn)	-22%	/	2%	-5%	-6%	7
COc1ccc(/C=C/C2=CC(C)(C)NC(=S)N2)cc1OC	-27%	8%	-20%	-17%	-10%	-3
COc1cc2c(cc1OC)C(c1cccs1)N(C(=S)NC(C)C)CC2 (stereo not drawn)	?	2%	-23%	-15%	15µM*	-27
Cc1ccc(NC(=O)C(Cc2c[nH]c3ccccc23)NC(=O)OC(C)(C)C)c(C)c1 (stereo not drawn)	?	/	-4%	1%	?	/
O=C(NC1CC(=O)N(c2cccc(F)c2)C1)c1ccc(S(=O)(=O)N2CCCCC2)cc1 (stereo not drawn)	-18%	-5%	-47%	-22%	-23%	/
C[C@H](N)C(=O)N[C@@H](CO)C(=O)N[C@H](C(=O)N[C@H](C(=O)N[C@H](C(=O)N[C@@H](CC(N)=O)C(=O)N[C@@H](Cc1ccc(O)cc1)C(=O)N[C@H](C(=O)O)[C@@H](C)O)[C@@H](C)O)[C@@H](C)O)[C@@H](C)O	/	8%	/	/	/	/
O=C(NCCCN1CCN(c2ccc(F)cc2)CC1)C1COc2ccccc2C1 (stereo not drawn)	23µM*	7%	?	-33%	?	/
CCOc1cc(N2CCOCC2)c(OCC)cc1NC(=O)Cc1ccccc1OC	16µM*	7%	-25%	-2%	18µM*	-12
COC(=O)Nc1nc(C)c(C(=O)c2ccccc2)s1	8.2µM*	3%	0%	-4%	12µM*	26
NC(N)=NCCC[C@H](N)C(=O)NCC(=O)N[C@@H](CC(=O)O)C(=O)N[C@@H](CO)C(=O)O	/	6%	/	/	/	/

Source: PubChem BioAssay
